Sampled rows, rich in hits. Any-hit rate of the full collection: about 3.1%.
dFosB activator – activators of delta FosB homodimer, primary screen, biochemical, fluorescence polarization, TAMRA-CDK5 oligo, single point | Protein FosB (Mus musculus), P13346 | purified delta FosB; percent of positive-control signal above neutral wells | activation, % at 25 µM | 0.99% of 340,000 active;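 active = mean activation above about 17%, with every replicate also reaching it, limit read from the data, passing the limit was not always enough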
RAD52 anneal inh – RAD52 DNA annealing inhibitors, primary screen, biochemical, FRET, single point, set 2. inhibition, % at 18.7 µM. DNA repair protein RAD52 homolog (Homo sapiens), P43351. 0.46% of 360,000 active. AID 651710, 2012. recombinant RAD52 DNA annealing, FRET fluorescence;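 active = every replicate showing at least 50% inhibition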
DENV2 CPE rescue – inhibitors of DENV2 cytopathic effect, primary screen, cell-based, plate reader, single concentration. CPE inhibition, % at 9.99 µM. 1.7% of 350,000 active. DENV2-infected cells, cytopathic effect rescue. AID 651640, 2012; in the data active = CPE inhibition above about 20%, passing the limit was not always enough; tested in BHK-21 cells;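 note: 0% = median of neutral control wells and 100% = median of positive control wells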
RAD54 branch – inhibitors of human RAD54 branch migration, primary screen, biochemical, fluorescence, single point; DNA repair and recombination protein RAD54-like (Homo sapiens), Q92698; RAD54 Holliday junction branch migration, FAM/BHQ fluorescence; inhibition, % at 10.4 µM; 0.14% of 360,000 active;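 active = mean normalized replicate activity at least 40 and at least half of replicates scoring 40 or more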;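 note: 0% = median of neutral control wells and 100% = median of positive control wells; inhibitors cause a drop in the FAM fluorescence signal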
Target sequence (Q92698 whole entry, looked up): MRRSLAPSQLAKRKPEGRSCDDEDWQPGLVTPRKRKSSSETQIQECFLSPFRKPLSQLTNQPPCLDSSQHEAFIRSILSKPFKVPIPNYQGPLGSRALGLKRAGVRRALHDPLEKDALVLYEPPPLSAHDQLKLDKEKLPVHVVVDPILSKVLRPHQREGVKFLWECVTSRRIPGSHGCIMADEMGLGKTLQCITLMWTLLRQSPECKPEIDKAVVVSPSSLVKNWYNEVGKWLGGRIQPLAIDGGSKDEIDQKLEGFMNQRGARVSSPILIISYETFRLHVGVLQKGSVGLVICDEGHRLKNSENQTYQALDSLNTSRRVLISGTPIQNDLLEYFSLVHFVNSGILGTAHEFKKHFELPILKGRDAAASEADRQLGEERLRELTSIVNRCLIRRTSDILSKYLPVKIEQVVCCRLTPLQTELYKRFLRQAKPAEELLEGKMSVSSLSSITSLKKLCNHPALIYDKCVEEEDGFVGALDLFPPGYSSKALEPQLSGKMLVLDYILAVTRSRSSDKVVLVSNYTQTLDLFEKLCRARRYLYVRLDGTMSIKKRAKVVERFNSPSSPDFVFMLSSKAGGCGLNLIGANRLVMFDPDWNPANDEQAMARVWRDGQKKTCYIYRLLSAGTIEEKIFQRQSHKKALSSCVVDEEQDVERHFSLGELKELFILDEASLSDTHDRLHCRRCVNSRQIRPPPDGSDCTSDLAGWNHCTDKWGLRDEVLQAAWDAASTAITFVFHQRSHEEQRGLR
AF4-AF9 inh – inhibitors of AF4 peptide binding to AF9, primary screen, biochemical, AlphaScreen, biotin-AF4 peptide, FLAG-AF9, single point; inhibition, % at 10 µM; 0.47% of 350,000 active;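 active = every replicate reaching a set inhibition limit, whatever the replicate mean, cut at about 25% in these data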;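 note: 0% = plate neutral control median and 100% = total signal loss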
INS-1E GSIS act – GLuc luminescence reporter in INS-1E cells, primary screen for activators of glucose-dependent secretion of insulin. 0.61% of 370,000 active. AID 743287, 2014. activation, % at 16.6 µM. INS-1E GLuc reporter insulin secretion, 2-3 h;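 active = lowest replicate activation of at least 40%, so every replicate reaches that level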;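 note: 0% = median of neutral control wells and 100% = median of IBMX positive control wells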
The depositor's hits bear a star; ? = inconclusive; . = no result given.

SMILES | dFosB activator | RAD52 anneal inh | DENV2 CPE rescue | RAD54 branch | AF4-AF9 inh | INS-1E GSIS act
COc1ccc(S(=O)(=O)N(C)c2ccc(C(=O)N3CCCC3)cc2)cc1OC | 1.9 | 9.2 | ? | 0.7 | -0.9 | 42.6*
CCC(=O)N1[C@H](C(=O)Nc2nccs2)[C@@H](CO)[C@@H]2Cn3c(ccc(/C=C/c4ccccc4)c3=O)[C@@H]21 | . | 11.8 | 0.3 | 4.0 | -11.4 | -17.3
Cc1onc(-c2ccccc2)c1C(=O)Nc1ccc(S(=O)(=O)N2CCCCC2)cc1 | -10.0 | -20.5 | 17.8 | 5.7 | -2.9 | -5.3
COc1ccc2c3c(n(C)c2c1)[C@@H](CO)N(C(=O)Nc1ccc(F)cc1)CC31CCN(Cc2ccccn2)CC1 | . | 22.7 | 13.7 | . | 29.0* | -9.2
O=C(C[C@@H]1CC[C@@H]2[C@H](COC[C@@H](O)CN2Cc2ccc(C(F)(F)F)cc2)O1)NCCc1ccccc1 | . | -2.6 | -3.2 | 2.3 | -0.3 | -19.9
COCC(=O)Nc1ccc2c(c1)[C@@H]1C[C@@H](CC(=O)N[C@H](C)c3ccccc3)O[C@H](CO)[C@@H]1O2 | . | -6.9 | 1.5 | -1.8 | 1.0 | 5.3
NNC(=O)C1C(O)CCC2CN3CCc4c([nH]c5ccccc45)C3CC21 (stereo not drawn) | 0.4 | -91.1 | 5.6 | -31.7 | 3.4 | 40.8*
COc1ccc(NC(=O)N2CCCCN3[C@H](CO)[C@H](c4ccc(-c5ccccc5F)cc4)[C@H]3C2)cc1 | . | 56.6* | -24.8 | 21.7 | -1.5 | -15.6
COc1ccc2c3c(n(C)c2c1)[C@H](CO)N(C(=O)CN(C)C)CC31CN(Cc2nccs2)C1 | . | 23.1 | 4.7 | . | 4.3 | 22.7
C[C@H]1CCCCO[C@H](CN(C)C(=O)Nc2ccc(F)cc2)[C@@H](C)CN([C@@H](C)CO)C(=O)c2cc(N(C)C)ccc2O1 | . | . | . | . | . | 6.4
C[C@@H]1CN([C@H](C)CO)C(=O)c2cc(NC(=O)C3CCCCC3)ccc2O[C@H]1CN(C)C(=O)Nc1ccc(F)cc1 | . | 11.6 | 55.4* | -0.2 | 1.6 | 11.7
N#Cc1ccccc1/C=N/Nc1nc(-c2ccccc2)c2cc(Br)ccc2n1 | ? | . | . | 3.3 | . | .
C[C@H]1CN([C@@H](C)CO)C(=O)c2cc(C#Cc3ccccc3F)cnc2O[C@H]1CN(C)C(=O)C1CCC1 | . | 8.1 | -8.0 | 0.6 | -1.2 | -12.5
C[C@@H]1CN([C@@H](C)CO)C(=O)Cc2cc(NS(=O)(=O)c3cn(C)cn3)ccc2O[C@H]1CN(C)Cc1ccc(C(=O)Nc2ccccc2N)cc1 | . | 13.1 | 106.6* | . | -4.4 | 36.3
COc1ccc(NC(=O)Nc2cccc3c2O[C@H](CN(C)S(=O)(=O)c2ccccc2)[C@@H](C)CN([C@H](C)CO)C3=O)cc1 | -11.9 | 3.7 | -3.5 | 5.1 | -0.6 | -1.4
COCCn1c(SCC(=O)Nc2ccc3c(c2)OCCO3)nnc1C(C)C | -2.9 | 11.8 | 21.7* | 12.2 | -0.2 | -1.9
C[C@H]1CN([C@@H](C)CO)C(=O)c2cccc(NC(=O)Nc3ccc4c(c3)OCO4)c2O[C@@H]1CN(C)Cc1ccccc1 | . | 25.7 | 39.2* | . | 6.8 | -13.3
COc1ccc(CCNC(=O)CSc2n[nH]c(C)c2[N+](=O)[O-])cc1OC | -14.9 | -0.3 | -5.7 | . | -6.7 | 52.4*
Cc1cc(C)c(NC(=O)Cn2nnc(C(=O)Nc3ccc(F)cc3F)c2N)c(C)c1 | 25.3* | -7.2 | 19.8 | -6.2 | 0.8 | 1.2
NC(=O)C1CCN(C(=O)C2(NC(=O)Nc3cccc(F)c3)CCCCC2)CC1 | -7.0 | -5.5 | 44.8* | 5.4 | -1.8 | 15.6
Nc1nc(NCC2CCCO2)nc(Nc2cccc(F)c2)c1[N+](=O)[O-] (stereo not drawn) | 10.1 | -12.4 | 2.6 | . | 31.0* | 8.7
Cn1nc(C(=O)NNC(=O)c2cccc(Cl)c2)c2ccccc2c1=O | -7.4 | -7.9 | 66.9* | -4.5 | -2.1 | .
CCOc1ccc2[nH]c3c(=O)n(CCC4=CCCCC4)cnc3c2c1 | -7.0 | 3.8 | -1.8 | . | -14.9 | -3.3
N#Cc1cccc(NC(=O)COC(=O)c2cc(S(=O)(=O)Nc3ccccc3Cl)ccc2O)c1 | 2.1 | -13.0 | -4.3 | . | -0.7 | -33.4
C[C@H]1CN([C@@H](C)CO)C(=O)Cc2cc(NC(=O)NC3CCCCC3)ccc2O[C@@H]1CN(C)C(=O)Nc1ccc2c(c1)OCO2 | . | 10.8 | -1.0 | 6.0 | -0.8 | -0.5

Screens from PubChem.
